High-throughput results as filed in PubChem.
Rows were chosen to be rich in hits. Some 19% of all compounds tested hit in one or more screens of this group.
DT40 TDP1 no CPT: qHTS for Inhibitors of human tyrosyl-DNA phosphodiesterase 1 (TDP1): qHTS in cells in absence of CPT; DT40 Tdp1-/- hTDP1 cells, no CPT, ATP luminescence, 48 h; Potency, µM (top dose mostly 46.2 µM), usual class: inhibitors; 15% of 420,000 active; further: nearly all actives have a fitted effect of over 55% in size
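Chicken DT40 Tdp1-/- cells stably complemented with human TDP1 were seeded at 400 cells/well with DMSO in place of 20 nM camptothecin. After compound pinning, cells grew at least 48 hr at 37 °C; viability read by CellTiter-Glo luminescence.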
IL1B secr inh: inflammasome signaling inhibition, IL-1 beta readout; 4.7% of 360,000 active; AID 743279; activity change, % at 57.5 µM; THP-1 LPS/ATP IL-1B secretion, AlphaLISA, 16 h; hits give low values; in the data active means activity change below about -50%; inconclusive means mostly about -30% to -49%
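Secreted IL-1B measured by AlphaLISA bead assay after 16 h compound exposure of THP-1 cells; compounds (final up to 57.5 uM) added 1 h before LPS (250 ng/mL) and ATP (1.25 mM) stimulation; lower signal means less secretion.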
DT40 TDP1 CPT: DT40-hTDP1 cell growth loss with CPT; 12% of 420,000 active; AID 686979; chicken DT40 Tdp1-/-;hTDP1 cells + 20 nM CPT, ATP luminescence, 48 h; Potency, µM (doses to about 46.2 µM), most hits filed as inhibitors; further: nearly all actives have a fitted effect of over 55% in size
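Chicken DT40 Tdp1-/- cells complemented with human TDP1, 400 cells/well, exposed to compounds plus 20 nM camptothecin for at least 48 h at 37 C; viability read as ATP content by CellTiter-Glo luminescence.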
HT1080-NT tox: kills 2HG-producing HT-1080-NT fibrosarcoma cells | HT-1080-NT fibrosarcoma viability, CellTiter-Glo ATP luminescence, 48 h | Potency, µM (highest dose often 46.1 µM), usual class: cytotoxic | 1.6% of 360,000 active;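 further: NT is the 2HG producing partner of a matched IDH1 knockdown line; nearly all actives have a fitted effect of over 55% in size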
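Viability of the 2HG-overproducing fibrosarcoma line after 48 hours of compound exposure at 37 degrees C was determined by luminescence with CellTiter-Glo, and concentration-effect curves were then fitted and categorized.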
HT1080 IDH1KD tx: toxicity to HT-1080 IDH1 knockdown cells (counter line); Potency, µM (titrated, usually from 46.1 µM), actives largely listed as cytotoxic; 2% of 360,000 active; AID 686971; HT-1080 IDH1 knockdown viability, ATP luminescence, 48 h
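Cytotoxicity counter-line: IDH1KD HT-1080, 48 h, CellTiter-Glo. Curves classed by r2, magnitude and activity.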
Hits are given with their value. Unless noted, the call rests on the fitted dose curve; in most records, active means well fitted curve in the direction sought with a large enough effect; inconclusive means small, poorly fitted or top-dose-only effect, or another doubt; inactive means no such curve, though single readings can be large; an effect the other way counts as inactive or inconclusive.

Screening CC(C)C(c1nnnn1C(C)(C)C)N1CCC(Cc2ccccc2)CC1 (stereo unspecified) returned DT40 TDP1 no CPT inconclusive, IL1B secr inh -76, DT40 TDP1 CPT inconclusive, HT1080-NT tox inactive and HT1080 IDH1KD tx inactive.
`Nc1nc2cc(S(=O)(=O)N3CCOCC3)ccc2o1` gave DT40 TDP1 no CPT inconclusive, IL1B secr inh inactive, DT40 TDP1 CPT 23µM, HT1080-NT tox inactive and HT1080 IDH1KD tx inactive.
`CC(C)C[C@H]1CNC(=S)N1CC1CCN(CC2CCCC2)CC1` gave DT40 TDP1 no CPT inactive, IL1B secr inh inactive, DT40 TDP1 CPT inactive, HT1080-NT tox inactive and HT1080 IDH1KD tx inactive.
`O=C(Nc1nc(-c2cccs2)cs1)c1ccc(S(=O)(=O)N2CCCC2)cc1` gave DT40 TDP1 no CPT inconclusive, IL1B secr inh -72, DT40 TDP1 CPT inconclusive, HT1080-NT tox inconclusive and HT1080 IDH1KD tx inconclusive.
Screening CCCc1cc(=O)n2nc(N3CCC(C(=O)N4CCN(c5cccc(OC)c5)CC4)CC3)sc2n1 returned DT40 TDP1 no CPT 5.8µM, IL1B secr inh inconclusive, DT40 TDP1 CPT 12µM, HT1080-NT tox inactive and HT1080 IDH1KD tx inactive.
`Cn1c(=O)c2c(nc(NNC(=O)C(F)(F)F)n2C)n(C)c1=O` gave DT40 TDP1 no CPT inactive, IL1B secr inh inactive, DT40 TDP1 CPT inactive, HT1080-NT tox inactive and HT1080 IDH1KD tx inactive.
Screening CCOC(=O)C1CCN(Cc2nc3ccc(Cl)cc3n2CCO)CC1 returned DT40 TDP1 no CPT inconclusive, IL1B secr inh inactive, DT40 TDP1 CPT 21µM, HT1080-NT tox inactive and HT1080 IDH1KD tx inactive.
`CCCCCOc1ccc(C(=O)OC(C)C(=O)NCc2ccco2)cc1` (stereo unspecified) gave DT40 TDP1 no CPT inconclusive, IL1B secr inh inactive, DT40 TDP1 CPT inconclusive, HT1080-NT tox inconclusive and HT1080 IDH1KD tx 21µM.
For O=C(Nc1ccccc1)c1cccc(S(=O)(=O)Nc2cccc(F)c2)c1 the results were DT40 TDP1 no CPT 26µM and DT40 TDP1 CPT inconclusive.
For COc1ccc(C(=O)NCC(=O)N2CCN(c3ccc(Cl)cc3)CC2)cc1 the results were DT40 TDP1 no CPT inconclusive, IL1B secr inh inactive, DT40 TDP1 CPT inactive, HT1080-NT tox inactive and HT1080 IDH1KD tx inactive.
Screening Cc1ccc(S(=O)(=O)CCC(=O)Nc2nc(-c3cccnc3)cs2)cc1 returned DT40 TDP1 no CPT inconclusive, IL1B secr inh inactive, DT40 TDP1 CPT 15µM, HT1080-NT tox inactive and HT1080 IDH1KD tx inactive.
Screening COc1cc(/C=C2/NC(=O)NC2=O)cc(Br)c1OCc1ccc(C(=O)O)cc1 returned DT40 TDP1 no CPT inactive, IL1B secr inh inactive, DT40 TDP1 CPT inactive, HT1080-NT tox inactive and HT1080 IDH1KD tx inactive.
CC12CCC(=O)N1C(C(=O)Nc1ccc(F)c(Cl)c1)CS2 (stereo unspecified) was read as DT40 TDP1 no CPT inactive, IL1B secr inh inactive, DT40 TDP1 CPT inactive, HT1080-NT tox inactive and HT1080 IDH1KD tx inactive.
`CC(CCc1ccc(O)cc1)N1CCC(Oc2ccc(C(=O)N3CCCC3)cc2)CC1` (stereo unspecified) gave DT40 TDP1 no CPT inactive, IL1B secr inh inactive, DT40 TDP1 CPT inactive, HT1080-NT tox inactive and HT1080 IDH1KD tx inactive.
`CN(CC(=O)Nc1ccc(Cl)c(C(F)(F)F)c1)C(=O)CCN1C(=O)C2CCCCC2C1=O` (stereo unspecified) gave DT40 TDP1 no CPT 23µM, IL1B secr inh inactive, DT40 TDP1 CPT 23µM, HT1080-NT tox inactive and HT1080 IDH1KD tx inactive.
`CCOC(=O)c1[nH]c(C)c(CCC(=O)N2CCN(c3cc(C)ccc3C)CC2)c1C` gave DT40 TDP1 no CPT 23µM and DT40 TDP1 CPT inconclusive.
For Cc1ccc2nc(C3CCCN(C(=S)Nc4ccccc4C)C3)[nH]c2c1 (stereo unspecified) the results were DT40 TDP1 no CPT 21µM, IL1B secr inh inactive, DT40 TDP1 CPT inconclusive, HT1080-NT tox inactive and HT1080 IDH1KD tx inactive.
Screening CC(C)(C)NC(=O)C1c2ccccc2OCC(=O)N1CCCN1CCOCC1 (stereo unspecified) returned DT40 TDP1 no CPT inactive, IL1B secr inh inactive, DT40 TDP1 CPT inactive, HT1080-NT tox inactive and HT1080 IDH1KD tx inactive.
O=C(/C=C/c1cccc(Br)c1)NC1CCN(Cc2ccccc2)CC1 was read as DT40 TDP1 no CPT 23µM, IL1B secr inh -78, DT40 TDP1 CPT inconclusive, HT1080-NT tox inactive and HT1080 IDH1KD tx inconclusive.
For Cc1ccc(OCCOCCN(C)C)c(Cl)c1 the results were DT40 TDP1 no CPT inactive, IL1B secr inh inactive, DT40 TDP1 CPT inactive, HT1080-NT tox inactive and HT1080 IDH1KD tx inactive.
`COc1cc2nc(N(CCCN(C)C)C(=O)c3ccc(S(=O)(=O)N4CCc5ccccc5C4)cc3)sc2cc1OC` gave DT40 TDP1 no CPT inconclusive, IL1B secr inh -96, DT40 TDP1 CPT inconclusive, HT1080-NT tox inactive and HT1080 IDH1KD tx inactive.
